D1 antag: human D1 dopamine receptor antagonism. P21728. HEK293 TREx D1 cells, calcium flux, dopamine EC80; active compounds read low. activity change, negative = inhibition, % at 10 µM. actives 3.2% (n = 360,000). AID 504652; in the data active = activity change below about -30%
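Allosteric or orthosteric antagonism assessed as attenuation of the calcium response to EC80 dopamine, added 180 s after compound, in induced HEK293 Trex D1 cells loaded with no-wash calcium dye.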
DRD3 agonist: activates the human D3 dopamine receptor | P35462 | D3R DiscoveRx beta-arrestin cells, luminescence, 90 min | max activation, % | actives 0.58% (n = 410,000) | AID 652048; in the data active = max activation above about 30%
Target sequence (P35462 whole entry, looked up): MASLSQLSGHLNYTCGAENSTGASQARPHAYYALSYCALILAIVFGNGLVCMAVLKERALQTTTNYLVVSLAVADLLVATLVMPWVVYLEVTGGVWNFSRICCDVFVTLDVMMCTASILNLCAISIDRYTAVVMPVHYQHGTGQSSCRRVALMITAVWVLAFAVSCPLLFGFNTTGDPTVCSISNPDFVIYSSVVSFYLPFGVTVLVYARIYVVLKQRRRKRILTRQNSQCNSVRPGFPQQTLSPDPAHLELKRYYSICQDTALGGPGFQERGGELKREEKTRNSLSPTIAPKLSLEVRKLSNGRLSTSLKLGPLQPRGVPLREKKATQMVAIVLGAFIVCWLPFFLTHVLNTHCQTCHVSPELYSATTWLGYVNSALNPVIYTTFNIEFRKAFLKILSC
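Agonist-mode cell screen: cells plated at 1500/well and incubated overnight at 37 °C, then exposed to library compounds for 90 min at 37 °C. Detection reagent was added for 30–60 min at room temperature, and luminescence was read.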
DRD3 antagonist: blocks the human D3 dopamine receptor; D3R cells, DiscoveRx beta-arrestin luminescence, antagonist mode; active compounds read low; max response, negative = inhibition, %; actives 2.5% (n = 360,000); in the data active = max response below about -50%; inconclusive = no clear call, values can overlap the other calls
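Cells plated overnight at 1500 cells/well, then exposed to library compounds with dopamine controls for 90 minutes at 37 degrees C. DiscoveRx reagent added for 30–60 minutes at room temperature; luminescence read, quantitative HTS format.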
D1 ag: activates the human D1 dopamine receptor. actives 1% (n = 360,000). activation, % at 2 µM. HEK293 T-REx D1 cells, calcium flux, agonist mode; in the data active = activation above about 30%
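Inducible HEK293 T-REx D1 cells, force-coupled to calcium signalling, were plated at 4000 cells/well with tetracycline and held overnight at 30 C. After no-wash calcium dye loading, compound-evoked calcium rise over 180 s flagged agonists.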
D1 PAM: potentiators of human D1 dopamine receptor | actives 0.036% (n = 360,000) | HEK293 TREx D1 cells, calcium flux, dopamine EC20 potentiation | P21728 | potentiation, % at 10 µM | AID 504651; in the data active = potentiation above about 30%
Large screens that a line does not name were inactive; ! = not active in a repeat. Only some compounds are listed: those with a hit (about 6% of all), similar ones and a draw of the others.

O=S1(=O)N[C@@H](Cc2ccccc2)COc2cc(N3CCN(Cc4ccccc4F)CC3)ccc21	none (no result: D1 antag, D1 ag, D1 PAM)
COC(=O)[C@@H](NC(=O)NC1CCN(Cc2ccccc2)CC1)C(C)C	DRD3 antagonist -53
O=C(Nc1ccc2c(c1)OCO2)C1CC(=O)N(CCc2ccccc2)C1 (centres undefined)	D1 antag -37.6
COc1ccc(CCCc2nnc(SCC(=O)Nc3ccc(C)c(C)c3)o2)cc1	D1 antag -32!
COc1ccc(C2C=C(c3ccccc3)Nc3nc(NC(=O)/C=C/c4ccccc4)nn32)cc1 (centres undefined)	none (no result: DRD3 antagonist)
Cc1ccc(NC(=O)c2ccc(NC(=O)N3CCSc4nc(C)cc(C)c43)cc2)c(Cl)c1	none (no result: DRD3 antagonist)
Cc1ccc(Nc2c(-c3c[nH]c4ccccc34)nc3ccccn23)cc1	none (no result: DRD3 antagonist)
COC(=O)c1cc(-c2ccccc2)n[nH]1	none
CCN(CC)c1ccc2cc(C(=O)Nc3cccnc3N3CCOCC3)c(=O)oc2c1	none (no result: DRD3 agonist, DRD3 antagonist)
CCOc1ccc(OCC)c(NC(=O)c2cc(-c3cccs3)nc3ccccc23)c1	none (no result: DRD3 antagonist)
Cc1ccc(C(=O)NC2CC3CCCC(C2)N3Cc2ccccc2)cc1 (centres undefined)	D1 antag -84, DRD3 antagonist -80
COc1ccc(-c2c(C)nn3c4c(cnc23)C(=O)CC(c2ccc(C)cc2)C4)cc1 (centres undefined)	none (no result: DRD3 antagonist)
Cc1ccc2c(c1)N(CC(=O)N1CCCC1)C(=O)c1cccnc1O2	DRD3 antagonist -85.8
Cc1cc(-c2ccc(Cl)cc2Cl)c(C#N)c(=O)[nH]1	D1 ag 31
Cc1ccccc1S(=O)(=O)N1CCN(S(=O)(=O)c2ccc3c(c2)OCCO3)CC1	none (no result: DRD3 agonist, DRD3 antagonist)
CC1=Nc2ccccc2/C1=C/c1c(C)[nH]c2ccccc12	none (no result: D1 antag, D1 ag, D1 PAM)
O=C1CCSC2(C(=O)N(Cc3ccc(F)cc3)c3ccccc32)N1c1ccc(Cl)cc1 (centres undefined)	none (no result: DRD3 antagonist)
CN1CCN(C2=Cc3cc(Cl)ccc3Sc3cc(F)ccc32)CC1	none
COc1ccc(OCc2n(CC(=O)OC3CC(C)CCC3C(C)C)c3ccccc3[n+]2C)cc1 (centres undefined)	DRD3 antagonist inconclusive, D1 ag 34
CCn1c(CNc2ccc(Cl)cc2)nnc1SCC(=O)OC1CCCCC1	none
COc1ccccc1NC(=O)CN(c1ccc(C)cc1)S(=O)(=O)c1c(C)n[nH]c1C	D1 antag -54
Cc1ccc(-n2nc(C(=O)Nc3cccc(C#N)c3)c3c4ccccc4n(C)c3c2=O)cc1	none (no result: DRD3 antagonist)
CCc1nn2c(=O)cc(COC(=O)c3cccc(NC(=O)COc4ccccc4F)c3)nc2s1	none (no result: DRD3 antagonist)
CN1CCN(C2=Cc3ccccc3Sc3cc(F)c(Cl)cc32)CC1	D1 antag -69.7, DRD3 antagonist inconclusive
COC(=O)c1sc(S(=O)(=O)N2CCC(C(=O)O)CC2)c(C(=O)OC)c1C	none
COc1ccc(C(=O)N2CCC(N3CCN(c4ccccc4)CC3)CC2)cc1	none
Cn1c(=O)c(C(=O)COc2ccc(C#N)cc2)c(N)n(Cc2ccccc2)c1=O	D1 ag 59
CC(C)C(=O)Nc1nnc(S(=O)(=O)N(C)Cc2ccc(F)cc2)s1	none (no result: DRD3 antagonist)
O=C(COC(=O)c1cccc(O)c1)NC(=O)Cc1ccccc1	D1 ag 33
Brc1ccc(-c2noc(COc3ccc4c(c3)CCC4)n2)o1	none
Cc1nc(-n2[nH]c3c(c2=O)CCCC3)[nH]c(=O)c1Cc1ccccc1	DRD3 antagonist -60.9, D1 ag 61.4
COc1ccc(CNc2nc(-c3ccc(OC)cc3)cc(C(F)(F)F)n2)cc1	none (no result: DRD3 antagonist)
Cc1cc(Br)cn2c(Cc3ccccc3)c(-c3cccc(Cl)c3)nc12	DRD3 antagonist -60 (no result: D1 antag, D1 ag, D1 PAM)
Cc1ccc(NC(=O)c2ccccc2OCC(=O)Nc2ccccc2F)cc1S(=O)(=O)N(C)C	D1 antag -38
O=c1c(C=Nc2ccc(Oc3ccccc3)cc2)c[nH]n1-c1cccc(Cl)n1	DRD3 antagonist -56
COc1ccccc1Cn1c(C)c(C(=O)NCc2ccco2)sc1=O	none (no result: D1 antag, D1 ag, D1 PAM)
O=C(NCCCCc1ccccc1)c1nn(-c2ccccc2)nc1CO	none (no result: DRD3 antagonist)
COC(=O)CCc1c(C)[nH]c(C(=O)OCc2ccccc2)c1C	none
N#C/C(=C/c1ccc(-c2ccccc2)o1)c1nc(-c2cccs2)cs1	D1 ag 215.0
O=C(Cn1ncc2c([nH]c3ccccc32)c1=O)NCCCN1CCN(c2ccccc2)CC1	DRD3 antagonist -62.9
O=C(NC(c1ccccc1)c1ccccc1)c1ccccc1	none (no result: D1 antag, D1 ag, D1 PAM)
COc1cc(S(=O)(=O)NCCc2c(C)[nH]c3ccc(C)cc23)ccc1Br	none (no result: DRD3 antagonist)
CC(C)(C)C(=O)NN=C1CCC(c2ccccc2)CC1 (centres undefined)	D1 antag -33
O=C(CN1C2CCCC1CC(NC(=O)c1ccco1)C2)Nc1ccccc1 (centres undefined)	DRD3 antagonist -58
CCC(=O)Nc1ccc(S(=O)(=O)N2CCc3ccccc32)cc1	D1 antag -41
N#C/C(=C/c1ccc(N2CCCCC2)o1)C(=O)Nc1ccc(Cl)cc1	D1 ag 420
CCOC(=O)c1ccc(Nc2nc3ccccc3nc2NS(=O)(=O)c2ccc(Cl)cc2)cc1	D1 antag -40 (no result: DRD3 antagonist)
CC(NC(=O)CSc1n[nH]c(-c2ccccc2Cl)n1)c1nc2ccccc2n1C (centres undefined)	none (no result: DRD3 antagonist)
COc1ccc(CCNC(=O)c2ccc(Cn3c(=O)c4ccccc4n(Cc4cccc(F)c4)c3=O)cc2)cc1OC	none (no result: DRD3 antagonist)
CCc1ccc(-n2c(=O)c3c4c(sc3n(CC(=O)N3CCC(C)CC3)c2=O)CCC4)cc1	none (no result: DRD3 antagonist)
CCC(C#CCN1CCCCC1)(CC)OCCC#N	DRD3 antagonist -55.9
O=C1/C(=C/c2ccc(N3CCCC3)cc2)NC(=S)N1C1CC1	D1 ag 205
CCCCCCNCc1ccc(Br)cc1	DRD3 antagonist -66
CC1(C)CN=C(N(C(=O)Nc2ccccc2)c2ccccc2F)S1	DRD3 agonist 31
COc1ccc(Cn2c(O)c(C=Nc3ccc(O)cc3)c3ccccc3c2=O)cc1	DRD3 antagonist -77.6
Nc1cnc(-c2ccccc2)nc1Cl	D1 antag -38.8
COc1cccc(-c2cc(C(=O)NCc3ccccc3)no2)c1	none (no result: DRD3 antagonist)
Nc1nn(-c2ccccc2)c(N)c1N=Nc1cccc(F)c1	none
O=C1CN(S(=O)(=O)c2cc(Br)ccc2Br)CCN1	none (no result: D1 antag, D1 ag, D1 PAM)
CCCN1C(=O)/C(=C\C=C2/C=CN(CC)c3ccccc32)SC1=S	none
CCC(C)NC(=O)CSc1nc2n[nH]c(C)c2c(=N)n1-c1cc(Cl)ccc1C (centres undefined)	none (no result: DRD3 antagonist)
COC(=O)C1=CN(c2cccc(C)c2)C=C(C(=O)OC)C1c1cc(OC)c(O)c([N+](=O)[O-])c1	DRD3 antagonist -84
COC(=O)c1c(C)sc(-c2c(-c3cccc(Cl)c3)[nH]c3c2c(=O)[nH]c(=O)n3C)c1O	D1 ag 62 (no result: DRD3 antagonist)

Compound activity: PubChem BioAssay, National Center for Advancing Translational Sciences (NCATS)
